Experiment in all cases: NCI-60 one-dose screen, 48 h (100 = growth as untreated, 0 = no growth, -100 = all killed)
One test concerns K-562 leukemia. The settings on record: 10 µM unless noted.
In another test the test system is MALME-3M melanoma. The settings on record: 10 µM unless noted.
For another test, the system named is MDA-MB-231 breast. The settings on record: 10 µM unless noted.
The next test deals with RXF 393 renal. The settings on record: 10 µM unless noted.
In another test the test system is SF-268 CNS. To be noted: 10 µM unless noted.
A further test relates to SF-295 CNS. To be noted: 10 µM unless noted.
Another test deals with SF-539 CNS. The settings on record: 10 µM unless noted.
The next test has as its system UACC-257 melanoma. To be noted: 10 µM unless noted.
The test system of another test is M14 melanoma. The settings on record: 10 µM unless noted.
The subject of a further test is HCT-15 colon. The settings on record: 10 µM unless noted.
Another test relates to HT29 colon. To be noted: 10 µM unless noted.
Another test has as its system SNB-75 CNS. The settings on record: 10 µM unless noted.
For a further test, the system named is SNB-19 CNS. The settings on record: 10 µM unless noted.
The next test deals with U251 CNS. The settings on record: 10 µM unless noted.
The test system of a further test is PC-3 prostate. To be noted: 10 µM unless noted.
A further test relates to SK-MEL-5 melanoma. The settings on record: 10 µM unless noted.
In the next test the test system is UACC-62 melanoma. The settings on record: 10 µM unless noted.
In another test the test system is LOX IMVI melanoma. To be noted: 10 µM.
A further test relates to SK-MEL-28 melanoma. To be noted: 10 µM unless noted.
For the next test, the system named is DU-145 prostate. To be noted: 10 µM unless noted.

Compounds without any hit were thinned out: in the full panel of roughly 83,000, 20% have a hit.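 Plates (96-well) were seeded with cells, treated with compound at one concentration, and incubated for 48 hours before percent growth was determined.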 Unmarked numbers belong to inactive results. Activity calls are given as the source filed them. The calls were made as follows: active = growth percent below 10; inactive = the rest.

Turning to `CC1(C)OC2C(COC(c3ccccc3)(c3ccccc3)c3ccccc3)OC(c3c[nH]c4c(N)ncnc34)C2O1` (stereo unspecified), the growth in the test with K-562 leukemia is 32.4%; in the test with MALME-3M melanoma, 93.5%; in the test with MDA-MB-231 breast, 75.7%; in the test with RXF 393 renal, 79%; with SF-268 CNS, 57.4%; in the test with SF-295 CNS it was 57.9%. In addition, the growth in the test on SF-539 CNS is 90%; with UACC-257 melanoma, 74.9%; in the test with M14 melanoma, 52.5%; with HCT-15 colon, 55.3%; with HT29 colon, 46.4%; in the test on SNB-75 CNS, 61.9%. Further, the growth is 66.1% in the test on SNB-19 CNS; 56.7% with U251 CNS; 25% in the test with PC-3 prostate; 60.8% in the test on SK-MEL-5 melanoma; 65.2% in the test on UACC-62 melanoma; 54.8% with LOX IMVI melanoma. Besides, the growth in the test on SK-MEL-28 melanoma was 66.8%.

As to `CCCCN(CCCC)CCCCCCCCCCO`, the growth in the test with DU-145 prostate is 111%; in the test on K-562 leukemia it was 93.9%; in the test with MDA-MB-231 breast it was 120%; in the test on RXF 393 renal, 106%; in the test with SF-268 CNS it was 109%; with SF-539 CNS, 105%. In addition, the growth is 106% in the test on UACC-257 melanoma; 93% in the test with M14 melanoma; 94.3% in the test with HCT-15 colon; 89.2% in the test on HT29 colon; 101% with SNB-75 CNS; 110% in the test with SNB-19 CNS. The growth in the test on U251 CNS was 102%; with PC-3 prostate, 115%; with SK-MEL-5 melanoma, 103%; with UACC-62 melanoma, 114%; with LOX IMVI melanoma, 95.2%.

For the compound `CCN(CC)c1ccc(/C=C\C(=O)c2ccc(NC(C)=O)cc2)cc1`, the growth was 60.1% in the test with DU-145 prostate; 117% in the test with MALME-3M melanoma; 65.7% in the test with MDA-MB-231 breast; 79.4% in the test with RXF 393 renal; 83.6% in the test on SF-268 CNS; 35.6% in the test on SF-295 CNS. For the same compound, the growth is 67.3% in the test with SF-539 CNS; 78.3% in the test with UACC-257 melanoma; 45.6% in the test with HCT-15 colon; 39.5% in the test on HT29 colon; -0.746% (active) with SNB-75 CNS; 61.5% in the test on SNB-19 CNS. The growth in the test with U251 CNS is 41.9%; in the test on PC-3 prostate, 71.9%; in the test with SK-MEL-5 melanoma, 97.4%; with UACC-62 melanoma, 78.5%; with LOX IMVI melanoma, 74.1%.

For the compound `CCOc1ccc(Nc2nc3c(s2)C(=O)c2ccccc2C3=O)cc1`, the growth in the test on K-562 leukemia is 37.2%; in the test with MALME-3M melanoma it was 52.9%; in the test on MDA-MB-231 breast, 33.9%; in the test on RXF 393 renal it was 105%; with SF-268 CNS, 73%; with SF-295 CNS, 102%. In addition, the growth in the test on SF-539 CNS was 108%; in the test on UACC-257 melanoma, 94.7%; with M14 melanoma it was 85.9%; in the test on HCT-15 colon, 30.4%; with HT29 colon, 115%; in the test on SNB-75 CNS it was 76.3%. In addition, the growth in the test with SNB-19 CNS is 89.9%; with PC-3 prostate, 57.4%; in the test on SK-MEL-5 melanoma, 62.1%; with UACC-62 melanoma, 56.6%; in the test on LOX IMVI melanoma, -5.52% (active); in the test with SK-MEL-28 melanoma it was 106%.

As for `COc1ccc(NC(=O)/C(=C/N2C(=O)/C(=C/c3ccc(OC)c(OC)c3)NC2=S)C(C)=O)cc1`, the growth in the test on DU-145 prostate was 96.4%; in the test with MDA-MB-231 breast it was 73%; with RXF 393 renal it was 85.6%; with SF-268 CNS it was 78.3%; in the test with SF-295 CNS it was 93.9%; in the test with SF-539 CNS it was 85.1%. Moreover, the growth is 60% in the test with UACC-257 melanoma; 53.8% in the test on M14 melanoma; 80.1% with HCT-15 colon; 92.8% in the test with HT29 colon; 38.1% with SNB-75 CNS; 73% in the test on SNB-19 CNS. Besides, the growth was 57.3% in the test with U251 CNS; 62.4% with PC-3 prostate; 68.9% in the test with SK-MEL-5 melanoma; 53.9% in the test on UACC-62 melanoma; 58.9% in the test with LOX IMVI melanoma; 77.2% in the test on SK-MEL-28 melanoma.

Consider `CCOc1ccc(C(CN2CCOCC2)C(C)=O)cc1OC` (stereo unspecified), for which the growth in the test with K-562 leukemia was 45.5%; in the test on MALME-3M melanoma it was 84%; in the test with MDA-MB-231 breast, 94.6%; in the test on RXF 393 renal it was 85.8%; in the test with SF-268 CNS, 105%; in the test on SF-295 CNS, 102%. In addition, the growth was 89.6% in the test on SF-539 CNS; 90% in the test with UACC-257 melanoma; 54.2% with HCT-15 colon; 107% with HT29 colon; 85.9% in the test with SNB-75 CNS; 103% with SNB-19 CNS. The growth in the test with U251 CNS is 95.9%; in the test on PC-3 prostate it was 101%; with SK-MEL-5 melanoma, 93.6%; with UACC-62 melanoma it was 93.6%; with LOX IMVI melanoma it was 68.9%; in the test with SK-MEL-28 melanoma, 102%.

`CCN(CC)CCNc1ccc([N+](=O)[O-])c2sc3ccccc3c(=O)c12`: the growth is 10.2% with K-562 leukemia; -8.2% (active) in the test on MALME-3M melanoma; 56.2% in the test on MDA-MB-231 breast; 5.72% (active) with RXF 393 renal; 32.2% with SF-268 CNS; 7.95% (active) with SF-295 CNS. The growth in the test on SF-539 CNS is 21.9%; in the test with UACC-257 melanoma, 29.3%; in the test with M14 melanoma, 34.1%; in the test on HCT-15 colon it was 23%; in the test on HT29 colon it was 9.13% (active); with SNB-75 CNS, 34.8%. Besides, the growth is 34.8% in the test with SNB-19 CNS; 22.8% in the test with U251 CNS; 27.3% in the test with PC-3 prostate; 21.1% in the test on SK-MEL-5 melanoma; 35.7% in the test on UACC-62 melanoma; 19.4% in the test with LOX IMVI melanoma.

As to `Cc1cc(C)c([I+]c2c(C)cc(C)cc2C)c(C)c1`, the growth was 14.8% in the test on DU-145 prostate; -51.6% (active) in the test with MALME-3M melanoma; -55.1% (active) in the test on MDA-MB-231 breast; -36.7% (active) with RXF 393 renal; -66.9% (active) with SF-268 CNS; -33.7% (active) with SF-295 CNS. In addition, the growth is -74.7% (active) in the test with SF-539 CNS; -49.6% (active) with UACC-257 melanoma; -77.6% (active) in the test on M14 melanoma; 25.7% with HCT-15 colon; -10.5% (active) in the test on HT29 colon; -60% (active) in the test with SNB-75 CNS. The growth was -78.3% (active) with SNB-19 CNS; -88.7% (active) with U251 CNS; -16.7% (active) with PC-3 prostate; -92.6% (active) with UACC-62 melanoma; -89.2% (active) in the test with LOX IMVI melanoma; -61.4% (active) with SK-MEL-28 melanoma.

Regarding `O=C(/C=C/c1ccccc1)c1ccccc1O`, the growth was 51.6% with K-562 leukemia; 97.2% in the test on MALME-3M melanoma; 91.5% in the test on MDA-MB-231 breast; 65.7% with RXF 393 renal; 85.2% with SF-268 CNS; 94.8% with SF-295 CNS. The growth was 89.9% with SF-539 CNS; 91.8% in the test with UACC-257 melanoma; 92.3% with M14 melanoma; 67.3% in the test with HCT-15 colon; 84.5% in the test with HT29 colon; 63.7% in the test on SNB-75 CNS. Moreover, the growth is 80.1% in the test on SNB-19 CNS; 61.1% with U251 CNS; 92.9% in the test on PC-3 prostate; 94.9% in the test with SK-MEL-5 melanoma; 85.8% in the test with UACC-62 melanoma; 34.9% in the test on LOX IMVI melanoma.

The record behind these values is PubChem BioAssay (NCI).
